Columns and labels:
Experiment in all cases: thermal shift delta Tm vs DMSO control; higher = stronger stabilization (binding)
Details in all cases: 12.5 µM; protein concentration 2 µM
LOC_OS01G01410-cb001 = tested on: LOC_OS01G01410-cb001
Method in brief: (§1)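 Thermal shift values come from differential scanning fluorimetry on purified rice kinase domains made in E. coli, with melting temperatures obtained from Boltzmann fits. Samples of 19.5 μl held 2 μM kinase, 100 mM potassium phosphate pH 7.5, 150 mM NaCl, 10% glycerol, 5 × SYPRO Orange and compound in DMSO, and were heated from 25°C to 95°C at 0.05°C/s. Each shift is a triplicate mean relative to the DMSO-only protein sample.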

LOC_OS01G02750-cb003 = tested on: LOC_OS01G02750-cb003
Method in brief: as §1

LOC_OS01G10900-cb004 = tested on: LOC_OS01G10900-cb004
Method in brief: as §1

LOC_OS01G13800-cb001 = tested on: LOC_OS01G13800-cb001
Method in brief: as §1

LOC_OS01G14860-cb001 = tested on: LOC_OS01G14860-cb001
Method in brief: as §1

LOC_OS01G21960-cb002 = tested on: LOC_OS01G21960-cb002
Method in brief: as §1

LOC_OS01G39600-cb002 = tested on: LOC_OS01G39600-cb002
Method in brief: as §1

LOC_OS01G48390-cb002 = tested on: LOC_OS01G48390-cb002
Method in brief: as §1

LOC_OS01G51400-cb002 = tested on: LOC_OS01G51400-cb002
Method in brief: as §1

LOC_OS01G52050-cb004 = tested on: T1, LOC_OS01G52050-cb004
T1 sequence (whole entry): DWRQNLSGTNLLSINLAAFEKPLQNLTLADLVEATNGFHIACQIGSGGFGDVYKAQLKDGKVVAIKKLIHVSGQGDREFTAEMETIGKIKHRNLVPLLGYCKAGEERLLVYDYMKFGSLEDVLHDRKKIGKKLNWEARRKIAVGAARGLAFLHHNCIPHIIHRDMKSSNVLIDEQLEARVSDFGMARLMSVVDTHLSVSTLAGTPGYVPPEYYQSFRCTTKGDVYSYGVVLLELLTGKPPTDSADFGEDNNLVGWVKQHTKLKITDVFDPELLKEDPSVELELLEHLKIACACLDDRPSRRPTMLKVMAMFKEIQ
Method in brief: as §1

LOC_OS01G57100-cb003 = tested on: LOC_OS01G57100-cb003
Method in brief: as §1

LOC_OS01G60330-cb001 = tested on: LOC_OS01G60330-cb001
Method in brief: as §1

LOC_OS01G60700-cb002 = tested on: LOC_OS01G60700-cb002
Method in brief: as §1

LOC_OS01G63280-cb003 = tested on: LOC_OS01G63280-cb003
Method in brief: as §1

LOC_OS01G67340-cb003 = tested on: LOC_OS01G67340-cb003
Method in brief: as §1

LOC_OS01G70970-cb002 = tested on: LOC_OS01G70970-cb002
Method in brief: as §1

LOC_OS02G07810-cb001 = tested on: LOC_OS02G07810-cb001
Method in brief: as §1

LOC_OS02G08530-cb003 = tested on: LOC_OS02G08530-cb003
Method in brief: as §1

LOC_OS02G14120-cb001 = tested on: LOC_OS02G14120-cb001
Method in brief: as §1

LOC_OS02G17970-cb001 = tested on: LOC_OS02G17970-cb001
Method in brief: as §1
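Note: purified Escherichia coli-expressed rice kinase domain construct.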

SMILES | thermal shift delta Tm (LOC_OS01G01410-cb001) | thermal shift delta Tm (LOC_OS01G02750-cb003) | thermal shift delta Tm (LOC_OS01G10900-cb004) | thermal shift delta Tm (LOC_OS01G13800-cb001) | thermal shift delta Tm (LOC_OS01G14860-cb001) | thermal shift delta Tm (LOC_OS01G21960-cb002) | thermal shift delta Tm (LOC_OS01G39600-cb002) | thermal shift delta Tm (LOC_OS01G48390-cb002) | thermal shift delta Tm (LOC_OS01G51400-cb002) | thermal shift delta Tm (LOC_OS01G52050-cb004) | thermal shift delta Tm (LOC_OS01G57100-cb003) | thermal shift delta Tm (LOC_OS01G60330-cb001) | thermal shift delta Tm (LOC_OS01G60700-cb002) | thermal shift delta Tm (LOC_OS01G63280-cb003) | thermal shift delta Tm (LOC_OS01G67340-cb003) | thermal shift delta Tm (LOC_OS01G70970-cb002) | thermal shift delta Tm (LOC_OS02G07810-cb001) | thermal shift delta Tm (LOC_OS02G08530-cb003) | thermal shift delta Tm (LOC_OS02G14120-cb001) | thermal shift delta Tm (LOC_OS02G17970-cb001)
O=C(/C=C/c1ccc(O)c(O)c1)c1ccc(O)cc1O [Butein] | 3.34 °C | 6.05 °C | 1.41 °C | 1.88 °C | 4.26 °C | 3.26 °C | 4.11 °C | 1.83 °C | 2.14 °C | 9.01 °C | 4.85 °C | 7.74 °C | 1.12 °C | 17.7 °C | 7.74 °C | 2.95 °C | 1.6 °C | 1.81 °C | 4.14 °C | 3.5 °C
O=C1c2ccc(Nc3ccc(F)cc3F)cc2CCc2ccc(OC[C@H](O)CO)cc21 [Skepinone-L] | 0.24 °C | 1.29 °C | 1.14 °C | -0.71 °C | 0.36 °C | 0.57 °C | -1.35 °C | 0.21 °C | -0.11 °C | 0.04 °C | 1.15 °C | 1.18 °C | 0.79 °C | 0.21 °C | 0.84 °C | 0.42 °C | -0.07 °C | 0.85 °C | 0.72 °C | 0.17 °C
N#C/C(=C(/N)Sc1ccc(N)cc1)c1ccccc1C(F)(F)F | 1.06 °C | -0.14 °C | 0.32 °C | 0.3 °C | 0.5 °C | 0.38 °C | -0.02 °C | 0.18 °C | -0.05 °C | 0.3 °C | 0.82 °C | 0.59 °C | 0.64 °C | -0.09 °C | -0.57 °C | 0.23 °C | 0.12 °C | 0.32 °C | -0.1 °C | 0.43 °C
COC(=O)N[C@@H](C)CNc1nccc(-c2cn(C(C)C)nc2-c2cc(Cl)cc(NS(C)(=O)=O)c2F)n1 [Encorafenib (LGX818)] | 0.41 °C | 0.83 °C | 0.1 °C | -0.12 °C | 5.56 °C | 0.28 °C | 0.05 °C | 0.2 °C | 0.1 °C | 0.5 °C | 1.3 °C | 0.6 °C | 1.13 °C | 16.6 °C | 0.27 °C | 0.24 °C | 0.09 °C | 0.83 °C | 1.23 °C | 0.55 °C
O=C1CCc2c(Oc3ccc4c(c3)[C@@H]3[C@H](O4)[C@H]3c3nc4cc(C(F)(F)F)ccc4[nH]3)ccnc2N1 [Lifirafenib (BGB-283)] | 1.01 °C | 3.41 °C | 2.3 °C | 1.54 °C | 5.38 °C | 1.8 °C | 0.61 °C | 1.85 °C | 0.55 °C | 2.71 °C | 2.04 °C | 3.33 °C | 1.67 °C | 8.07 °C | 1.66 °C | 0.46 °C | 1.17 °C | 1.38 °C | 2.67 °C | 2.49 °C
Cn1c(=O)c(Oc2ccc(F)cc2F)cc2cnc(NC(CCO)CCO)nc21 | 0.37 °C | 0.46 °C | 1.21 °C | 0.21 °C | 0.44 °C | 0.89 °C | 0.22 °C | -0.01 °C | -0.14 °C | 0.02 °C | 1.18 °C | 0.87 °C | 1.45 °C | 0.27 °C | 0.29 °C | 0.4 °C | 0.02 °C | 1.22 °C | 1.36 °C | 1 °C
Cn1nccc1Nc1nccc(-c2ccn([C@H](CO)c3ccc(Cl)c(F)c3)c(=O)c2)n1 | 0.99 °C | 1.21 °C | 0.24 °C | -0.2 °C | 5 °C | 0.94 °C | 0.18 °C | 0.6 °C | 0.59 °C | 0.85 °C | 1.99 °C | -0.22 °C | 0.52 °C | 0 °C | 0.09 °C | 0.22 °C | -0.02 °C | 0.98 °C | 0.71 °C | -0.12 °C
CN1CCN(c2nc(C3=C(c4c[nH]c5ccccc45)C(=O)NC3=O)c3ccccc3n2)CC1 [Sotrastaurin] | 0.84 °C | 3.23 °C | 0.77 °C | 0.15 °C | 3.2 °C | 2.53 °C | 3.02 °C | 2.55 °C | 0.38 °C | -0.06 °C | 2.03 °C | 0.97 °C | 0.76 °C | 0.55 °C | 0.35 °C | 0.69 °C | 0.94 °C | 1.16 °C | 1.17 °C | 0.29 °C
C=CC(=O)Nc1cccc(Nc2nc(Nc3ccc(NC4CN(CCF)C4)cc3OC)ncc2C(F)(F)F)c1 | 0.5 °C | -0.47 °C | 0.12 °C | -0.76 °C | 0.1 °C | 0.07 °C | 1.11 °C | 2.29 °C | 0.35 °C | 0.31 °C | 0.4 °C | 0.07 °C | 0.83 °C | 0.2 °C | -0.31 °C | 0.87 °C | 0.93 °C | 3.91 °C | 1.12 °C | 0.41 °C
NC[C@@](O)(c1ccc(Cl)cc1)c1ccc(-c2cn[nH]c2)cc1 | 0.04 °C | 1.13 °C | 0.24 °C | 0.5 °C | 0.53 °C | 1.22 °C | -0.16 °C | 1.06 °C | 0.36 °C | 0.51 °C | 2.29 °C | 1.43 °C | 1.37 °C | 0.56 °C | 0.77 °C | 0.29 °C | 0.52 °C | 0.75 °C | 1.05 °C | 0.63 °C
Cc1cc(Nc2nc(N[C@@H](C)c3ncc(F)cn3)ncc2Cl)[nH]n1 | 4.53 °C | 2.77 °C | 0.35 °C | -0.03 °C | 2.85 °C | 2.53 °C | 4.56 °C | 6.25 °C | 0.55 °C | 0.71 °C | 1.57 °C | 4.82 °C | 0.28 °C | 1.3 °C | -0.24 °C | 2.3 °C | 0.96 °C | 2.02 °C | 8.03 °C | 0.48 °C
CC(C)Oc1ccc(-c2nn([C@@H](C)c3oc4ccc(F)cc4c(=O)c3-c3cccc(F)c3)c3ncnc(N)c23)cc1F | 0.45 °C | 1.4 °C | 0.72 °C | 0.18 °C | 0.59 °C | 0.77 °C | -0.2 °C | 1.45 °C | 0.32 °C | 0.73 °C | 1.03 °C | 1.25 °C | 0.79 °C | 0.47 °C | 0.6 °C | 0.55 °C | -0.1 °C | 0.12 °C | 1.41 °C | 1.06 °C
COc1cc2c(Oc3ccc(NC(=O)C4(C(=O)Nc5ccc(F)cc5)CC4)cc3F)ccnc2cc1OCCCN1CCOCC1 | 2.26 °C | 3.47 °C | 1.69 °C | -0.35 °C | 1.69 °C | 0.4 °C | 0.45 °C | 6.85 °C | 0.19 °C | 4.66 °C | 0.61 °C | 1.45 °C | 0.58 °C | 0.93 °C | 3.45 °C | 2.5 °C | 1.74 °C | 1.31 °C | 7.45 °C | 0.62 °C

From the supplement of paper PMC9694430
